Compound activity (PubChem BioAssay)
MEP2-GFP yeast = alters MEP2-GFP fluorescence in TOR pathway yeast screen; S. cerevisiae MEP2-GFP strain, flow cytometry GFP, 3 h; 100% = DMSO control level; GFP response vs DMSO, % at 10 µM; hit rate 0.51% among 330,000;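 active = GFP response versus DMSO above a set limit, roughly screen mean plus 3 SD, cut at about 180% in these data; inconclusive = fewer than 70 cells counted for a yeast strain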;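 also: median GFP fluorescence of the barcode-gated MEP2-GFP cells per well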
LAP4 TOR yeast = alters LAP4-GFP fluorescence in TOR pathway yeast screen; hit rate 0.34% among 320,000; S. cerevisiae LAP4-GFP multiplex, flow cytometry GFP, 3 h; median GFP as percent of DMSO wells; GFP response vs DMSO, % at 10 µM;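 active = GFP response vs DMSO above a set limit, about the screen mean plus 3 SD, cut at about 150% in these data; inconclusive = under 70 cell events counted for the yeast strain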
CIT2 TOR yeast = modulators of TOR pathway CIT2-GFP in S. cerevisiae; S. cerevisiae CIT2-GFP strain, flow cytometry, 3 h; 100 means same as DMSO wells; GFP response vs DMSO, % at 10 µM; hit rate 0.065% among 320,000; AID 2029;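 active = GFP response relative to DMSO above a set limit, near the screen mean plus 3 SD, cut at about 150% in these data; inconclusive = Fewer than 70 cells measured for a yeast strain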;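 also: ratio of well median GFP fluorescence to mean of DMSO wells on the plate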
AGP1-GFP MLPCN = alters AGP1-GFP fluorescence in TOR pathway yeast screen | hit rate 0.02% among 320,000 | S. cerevisiae AGP1-GFP multiplex flow cytometry, 3 h; GFP as percent of DMSO wells | AID 2066 | GFP response vs DMSO, % at 10 µM;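 active = GFP response relative to DMSO above a set limit, near screen average plus 3 SD, cut at about 150% in these data; inconclusive = fewer than 70 cells counted for the yeast strain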;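 also: median GFP channel fluorescence of the gated AGP1 strain per well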
RPL19A TOR yeast = alters RPL19A-GFP fluorescence in TOR pathway yeast screen; S. cerevisiae RPL19A-GFP strain, flow cytometry, 3 h; hits give low values; hit rate 0.3% among 330,000; percent response vs DMSO, % at 10 µM;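 active = percent response vs DMSO below 50%; inconclusive = fewer than 70 events counted for the yeast strain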;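 also: median channel GFP fluorescence of the barcoded RPL19A-GFP strain; ratio of sample median GFP to plate DMSO average so 100% = DMSO; lower means less RPL19A-GFP as with rapamycin TOR inhibition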
Numbers without * were called inactive; ? = inconclusive; nt = no result shown; + = active, no number; [ ] = remark or other dose. Only some compounds are listed: those with a hit (about 0.93% of all), similar ones and a draw of the others.

SMILES	MEP2-GFP yeast	LAP4 TOR yeast	CIT2 TOR yeast	AGP1-GFP MLPCN	RPL19A TOR yeast
O=C(N/N=C/c1ccncc1)NC12CC3CC(CC(C3)C1)C2	101	112	99	105	98
Oc1ccc(/C=N/Nc2nc(-c3cccnc3)nc3ccccc23)c(O)c1	97	88	109	98	97
COc1cc(/C=N/NC(=O)c2cc3c(ccc4ccccc43)o2)cc(OC)c1O	245*[may fluoresce violet]	80	?	?	19*[may fluoresce violet]
Cc1onc(-c2ccccc2)c1C(=O)N1CCC(C)CC1	221*	160*	122	134	83
Nc1nc(NC2CCCCC2)nc(NCCO)c1[N+](=O)[O-]	104	nt	98	104	100
CC(NC(=O)C1CCC(CNS(=O)(=O)c2ccccc2)CC1)c1ccccc1 (stereo unspecified)	311*	132	122	124	68
COc1ccc(NC(=O)Nc2ccc(O)c3ccccc23)cc1	420*[may fluoresce violet]	98	?	19	52
O=C(CSc1nc2ccsc2c(=O)n1CC1CCC(C(=O)O)CC1)c1ccc(F)cc1 (stereo unspecified)	880*	224*	259*	215*	74
CN1CCc2c(sc3c2C(=O)NC(c2ccc4c(c2)OCO4)N3)C1 (stereo unspecified)	202*	107	110	40	78
CC(=O)Nc1ccc(S(=O)(=O)Nc2cccc(-c3cn4c(n3)SCC4)c2)cc1	130	66	?	15	45*[may fluoresce violet]
CCOc1ccc(CN(C)CC(=O)Nc2cccc3ccccc23)cc1OC	107	94	106	98	108
C[C@]12C[C@H](O)[C@@H]3c4ccc(O)cc4CCC3[C@@H]1CCC2=O (stereo partly specified)	112	104	104	101	96
CCN(CC)CCNC(=O)C1CCC(=O)N(c2ccc(OC)cc2)C1c1ccc(F)cc1 (stereo unspecified)	230*[may fluoresce violet]	91	?	20	58
O=C(N/N=C/c1ccccc1)c1ccco1	98	119	102	108	98
CCN(CC)CCCNc1cc(C(F)(F)F)c(C#N)c2nc3ccccc3n12	102	108	99	105	102
CC(=O)c1ccc(N2CCN(C(=O)C3CCN(S(=O)(=O)c4ccc(F)cc4)CC3)CC2)cc1	100	98	103	108	104
CCOc1cc(C(=O)NCC(=O)N2CCC3(CC2)NCCc2[nH]cnc23)cc(OCC)c1OCC	102	96	102	102	100
CC1CCN(c2nc3c(N)ncnc3n2[C@@H]2O[C@H](CO)[C@@H](O)[C@H]2O)CC1	98	101	98	107	100
COc1ccc(/C=N/Nc2nc(-c3cccnc3)nc3ccccc23)cc1OC	116	185*	107	87	53
COc1ccc(N(CC(=O)Nc2cccc(N(C)S(C)(=O)=O)c2)S(=O)(=O)c2ccc(F)cc2)cc1	95	111	99	102	98
CCOc1ccc(N2CC(C(=O)Nc3ccc(S(=O)(=O)N4CCOCC4)cc3)CC2=O)cc1 (stereo unspecified)	186*[may fluoresce violet]	96	?	26	64
CCN1C(=O)/C(=C\N2CCN(c3ccc(F)cc3)CC2)SC1=S	96	98	96	94	100
COc1ccc(C(=O)NCCc2ccccn2)cc1S(=O)(=O)Nc1ccc(Br)cc1	98	90	96	96	96
O=C(N/N=C/c1ccc(O)cc1)NC12CC3CC(CC(C3)C1)C2	351*[may fluoresce violet]	61	?	?	39*[may fluoresce violet]
N=c1oc2cc(O)ccc2cc1C(=O)Nc1ccc(F)cc1	836*[may fluoresce violet]	72	?	19	41*[may fluoresce violet]
SMILES	MEP2-GFP yeast	LAP4 TOR yeast	CIT2 TOR yeast	AGP1-GFP MLPCN	RPL19A TOR yeast
CCOC(=O)c1c(N)c(C#N)c2n1CCCC2	101	104	107	110	103
Cc1csc2c(=O)sc(NC(=O)c3ccco3)nc12	101	97	102	98	100
CN1CCCC1CCNc1ccc2c(=O)c3ccccc3oc2c1 (stereo unspecified)	342*[may fluoresce violet]	99	?	37	44*[may fluoresce violet]
Cc1ccc(S(=O)(=O)NC(C(=O)N2CCOCCOCCOCC2)C(C)C)cc1 (stereo unspecified)	?	?	?	?	14*[may fluoresce violet]
CCOC(=O)c1[nH]cnc1C(=O)Nc1ccc([N+](=O)[O-])cc1	761*[may fluoresce violet]	60	?	?	33*[may fluoresce violet]
COc1ccc(O)c(C(=O)c2cnn(C(=O)c3cccc(S(=O)(=O)N4CCOCC4)c3)c2)c1	89	82	93	88	100
CN1CCN(C2=C(Cl)C(=O)C(c3cnc(N4CCCCC4)s3)=C(Cl)C2=O)CC1	319*[may fluoresce violet]	196*[may fluoresce violet]	?	17	94
Nc1nnc(CC(=O)Nc2ccccc2)s1	100	nt	nt	nt	102
O=C(Nc1nc2c(s1)CCCC2)c1cc2n(n1)C(C(F)(F)F)CC(C1CC1)N2 (stereo unspecified)	182*[may fluoresce violet]	85	?	nt	61
Cc1cccc(C)c1NC(=O)N1C2CCC1CC(O)(c1cccnc1)C2 (stereo unspecified)	111	106	99	100	102
O=C(Cc1cccs1)N1CCCC(c2nc3c(nnn3Cc3ccccc3Cl)c(=O)[nH]2)C1 (stereo unspecified)	294*[may fluoresce violet]	95	?	?	50*[may fluoresce violet]
CCOc1ccc(CNC(=O)CCCn2ccc3cc(S(=O)(=O)N4CCCC4)ccc32)cc1	154	81	?	14	22*[may fluoresce violet]
Cc1ccc(CNc2nc(N)c([N+](=O)[O-])c(Nc3cccc(F)c3)n2)cc1	103	106	105	104	101
CCNC(=O)NC1(C(=O)Nc2ccc3c(c2)CCC3)CCCCC1	115	100	106	103	98
Cc1ccc(C(=O)COC(=O)COc2ccccc2[N+](=O)[O-])s1	101	104	97	99	98
CC(=O)c1ccc(N2CCN(CC(=O)Nc3ccc(N4CCOCC4)cc3)CC2)cc1	98	91	nt	95	91
CCN(CC)c1ccc(/C=C/c2cc(-c3ccccc3)c3ccccc3n2)cc1	?	?	?	?	30*[may fluoresce violet]
COc1ccc(-c2[nH]n(-c3ccc([N+](=O)[O-])cc3)c(=O)c2C=NCC2CCCO2)cc1 (stereo unspecified)	98	95	100	97	94
CC(C(=O)NCCc1ccc(F)cc1)N1CCN(Cc2ccccc2)CC1 (stereo unspecified)	213*	139	119	107	103
O=C(O)COc1c(-c2ccc(Cl)cc2)oc2ccccc2c1=O	116	167*	74	88	95
CCN(CC)CCN(C(=O)CN1C(=O)CCC1=O)c1nc2cc3c(cc2s1)OCO3	200*[may fluoresce violet]	83	?	?	50
C#CCOCCOCCOCCNc1nc(N2CCN(C(=O)CCCCCCCCCCNC(=O)[C@H](CCCCN)n3cc(CCO)nn3)CC2)nc(N2CCN(C(=O)CCCCCCCCCCNC(=O)[C@H](CCCCN)n3cc(CCCC(=O)O)nn3)CC2)n1	87	134	80	84	90
CC(=O)c1cc(C(=O)Nc2ccc(C(=O)O)cc2)oc1C	545*[may fluoresce violet]	111	?	nt	50*[may fluoresce violet]
NC(=O)c1cccc(NC(=O)CCCCC(=O)Nc2cccc(C(N)=O)c2)c1	645*[may fluoresce violet]	77	?	?	23*[may fluoresce violet]
Cn1c(=O)c2c(ncn2CCOc2ccc(F)cc2)n(C)c1=O	?	70	?	?	40*[may fluoresce violet]
Cc1sc(N/N=C/c2cccnc2)nc1-c1ccc(Cl)cc1	88	88	90	86	88
